Measurements: PubChem BioAssay AID1159580 (chemical genetic matrix, 2015)
Screen size: about 5,500 compounds; about 2,000 (36%) were called active. Another 18% or so got no clear call; they are omitted. Rule as the data show it: active = normalized growth mostly below about 0.91 (no sharp cut-off); inconclusive = no clear call, values can overlap the other calls; inactive = mostly above about 0.92. This is one part of the list.

Assay: chemical genetic growth profiling, strain panel (AID 1159580);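 also: tested at 20 µM; growth read once vehicle control cultures reached saturation at 30 °C; 1 = growth at the plate median or of vehicle wells; lower values mean less growth of the strain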
Details: S. cerevisiae deletion strains, growth OD
[1] = locus YDR150W, strain NUM1, hits give low values
[2] = locus YGR078C, strain PAC10, hits give low values
[3] = locus YJR075W, strain HOC1, hits give low values
[4] = locus YPL241C, strain CIN2, hits give low values

Measured: normalized growth

CC12CCC3C(CCC4=CC(=O)CCC43CO)C1CCC2OC(=O)c1ccccc1 (centres undefined)
inactive: locus YAL013W, strain DEP1, hits give low values 0.994 | locus YBR229C, strain ROT2, hits give low values 1.01 | locus YCL061C, strain MRC1, hits give low values 0.999 | locus YDL101C, strain DUN1, hits give low values 1.01 | [1] 0.993 | locus YEL061C, strain CIN8, hits give low values 1 | [2] 1.01 | locus YHR030C, strain SLT2, hits give low values 0.946 | locus YHR087W, strain rtc3, hits give low values 1.01 | locus YJL187C, strain SWE1, hits give low values 1.02 | locus YJR043C, strain POL32, hits give low values 0.996 | [3] 1.02 | locus YLR039C, strain RIC1, hits give low values 0.978 | locus YLR058C, strain SHM2 (second series), hits give low values 1 | locus YLR085C, strain ARP6, hits give low values 1 | locus YLR262C, strain YPT6, hits give low values 0.956 | locus YML094W, strain GIM5, hits give low values 1 | locus YMR219W, strain ESC1, hits give low values 1.01 | locus YMR263W, strain SAP30, hits give low values 0.991 | locus YNL153C, strain GIM3, hits give low values 1.01 | locus YNL298W, strain CLA4 (second series), hits give low values 1.05 | locus YNL322C, strain KRE1, hits give low values 1.02 | locus YNR030W, strain Alg12, hits give low values 0.986 | locus YPL055C, strain LGE1, hits give low values 1.02 | [4] 1.02 | locus YPR135W, strain CTF4, hits give low values 0.923

C[C@]12CCC(=O)C=C1CC[C@@H]1[C@@H]2CC[C@]2(C)C(=O)CC[C@@H]12
inactive: locus YAL040C, strain CLN3, hits give low values 1.01 | locus YCL061C, strain MRC1 (second series), hits give low values 0.994 | [1] 0.988 | locus YDR363W, strain ESC2, hits give low values 0.999 | locus YER002W, strain NOP16, hits give low values 0.99 | [2] 0.987 | [3] 0.991 | locus YNL128W, strain TEP1, hits give low values 0.996 | locus YNL175C, strain NOP13, hits give low values 0.997 | locus YNL197C, strain WHI3, hits give low values 0.997 | locus YNL224C, strain SQS1, hits give low values 1.01 | locus YOR083W, strain WHI5 (second series), hits give low values 0.924 | [4] 0.997
